Bioassay records: PubChem, The Scripps Research Institute Molecular Screening Center
MITF inh – inhibitors of human MITF | AlphaScreen MITF homodimerization, bead proximity signal | inhibition, % at 2.6 µM | hit rate 0.91% among 650,000; in the data active = inhibition above about 50%;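 note: 0% = vehicle wells with protein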
Target sequence (O75030 whole entry, looked up): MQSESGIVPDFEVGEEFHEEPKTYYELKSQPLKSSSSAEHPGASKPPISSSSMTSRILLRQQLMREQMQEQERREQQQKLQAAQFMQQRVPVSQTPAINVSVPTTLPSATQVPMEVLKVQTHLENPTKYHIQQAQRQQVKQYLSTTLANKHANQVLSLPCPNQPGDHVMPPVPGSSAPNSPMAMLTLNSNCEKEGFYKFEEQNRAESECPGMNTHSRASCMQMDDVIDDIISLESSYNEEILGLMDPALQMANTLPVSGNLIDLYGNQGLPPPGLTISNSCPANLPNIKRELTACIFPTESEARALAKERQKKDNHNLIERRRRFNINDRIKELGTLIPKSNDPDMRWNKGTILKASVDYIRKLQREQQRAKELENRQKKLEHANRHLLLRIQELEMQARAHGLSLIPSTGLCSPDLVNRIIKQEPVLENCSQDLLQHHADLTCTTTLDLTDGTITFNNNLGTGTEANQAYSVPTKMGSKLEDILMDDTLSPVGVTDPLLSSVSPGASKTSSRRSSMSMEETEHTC
TEAD-YAP inh – TEAD-YAP interaction inhibition | hit rate 1.4% among 640,000 | inhibition, % at 9.12 µM | HEK-TIYL cells, TEAD-Gal4/YAP UAS-luciferase luminescence; in the data active = inhibition above about 32%;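 note: 0% = median of test compound wells and 100% = reference inhibitor wells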
FBW7 act – human FBW7 E3 ligase activation, primary screen. Q969H0. hit rate 0.13% among 650,000. AID 1259310. AlphaScreen FBW7–phospho-cyclin E peptide binding, activator screen. normalized activity (activation), % at 26.1 µM; in the data active = normalized activity above about 1.9%;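 note: purified mutant Fbw7 with reduced substrate affinity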
GPR151 activ – human GPR151 activation. Q8TDV0. PathHunter beta-arrestin GPR151 cells, luminescence. activation, % at 11.2 µM. hit rate 1% among 650,000. AID 1508602; in the data active = activation above about 4.9%;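 note: 0% = median of compound wells and 100% = cells with positive control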
* marks the source's active call; other numbers are inactive results. Most compounds without a hit are left out; they make up all but 3.5% or so of the library.

SMILES	MITF inh	TEAD-YAP inh	FBW7 act	GPR151 activ
C=CCNCCCOc1ccc(C(C)C)c(C)c1	37	42*	0	-3
COc1cc(C(=O)Nc2sc3c(c2C#N)CCC(C)C3)c(Br)c(OC)c1OC (stereo not given)	4	34*	0	0
Cc1ccc(NC(=O)C(C)N2Cc3ccccc3C2=O)nc1 (stereo not given)	5	82*	0	-1
CC(=O)N(C1=C(N(C)C)C(=O)c2ccccc2C1=O)c1cc(C)cc(C)c1	13	85*	0	-3
COCCNc1ccc2ncc(-c3cccc(CO)c3)n2n1	-17	33*	0	0
Cc1ccccc1OCC(O)Cn1c(N/N=C/c2ccccc2)nc2c1c(=O)[nH]c(=O)n2C (stereo not given)	-4	-8	0	0
CSc1ccc(/C=C/c2ccc3cccc(O)c3n2)cc1	13	34*	0	-7
O=C1c2ccccc2C(=O)N1c1ccccc1	21	9	0	-2
Cc1ccc(Oc2nc3ccccn3c(=O)c2/C=C(\C#N)C(=O)N2CCOCC2)c(C)c1	4	34*	0	0
O=C1CCCN1CCCNc1nc(-c2ccc(N3CCOCC3)nc2)nc2c1ncn2CCN1CCCC1=O	-6	2	0	0
Cc1ccc(C(=O)NC(C)Cc2cccs2)c(C)c1 (stereo not given)	4	88*	0	-7
COC(=O)COC(=O)c1c(Cl)ccc(Cl)c1OC	-7	-7	0	0
O=C(c1ccco1)N1CCN(c2nccn3c(-c4cccc(F)c4)cnc23)CC1	3	-16	0	1
Cc1ncc(CN2CCCC(CNC(=O)c3ccc(-c4ccccc4)cc3)C2)s1 (stereo not given)	9	9	0	3
Nc1ncnc(N/N=C/c2ccccc2OC(F)F)c1[N+](=O)[O-]	8	48*	-1	-8
COc1ccc(Cc2nnc(NCc3ccco3)[nH]c2=O)cc1	7	58*	0	1
CCN(c1ccc(OC)cc1)c1c(-c2ccccc2)c(=O)c1=O	12	48*	0	0
Cc1cc(C)nc(Nc2ccc(Oc3ccccc3)cc2)n1	7	46*	0	-2
CC(C)NC(=O)CN(c1ccc(Br)cc1)S(C)(=O)=O	3	16	1.9*	-1
CCOc1cc(NC(=O)c2ccccn2)c(OCC)cc1NC(=O)CC	-7	-3	0	0
C(=N/Nc1nnc2c(n1)[nH]c1ccccc12)/c1c[nH]c2ccccc12	1	-2	1	0
Cc1cc(NC(=O)COC(=O)c2ccc(Cl)c(N)c2)ccc1Br	11	2	0	1
CC(=O)NC1=CC(O)c2nonc2C1O (stereo not given)	15	17	-1	-6
N#CC1=C(N)Oc2cc3c(cc2C1c1cccc(Br)c1)OCO3 (stereo not given)	20	61*	0	0
O=C(NCc1cccc(C(F)(F)F)c1)c1ccc2nc(N3CCOCC3)sc2c1	-6	-5	0	1
SMILES	MITF inh	TEAD-YAP inh	FBW7 act	GPR151 activ
O=C(c1csc2c1CCCC2)N1CCOc2ccc(C(O)c3ccccn3)cc2C1 (stereo not given)	-3	0	0	1
CCN1/C(=C/C=C/c2oc3ccc(Cl)cc3[n+]2CC)Oc2ccc(Cl)cc21	1	6	0	0
c1ccc(Nc2nc(N3CCC(N4CCOCC4)CC3)nc3c2ncn3-c2ccsc2)cc1	11	33*	0	0
CCOC(=O)C(=N/O)/C(C)=N/NC(=O)c1cc(OC)c(OC)c(OC)c1	-1	41*	0	0
Cn1ccc(-c2ccccc2Nc2ccnc(Nc3ccc(N4CCOCC4)cc3)c2)n1	-6	47*	-1	2
Oc1ccc(-c2cn3ccsc3n2)cc1	12	73*	0	-2
CCOc1cc(/C=N/NC(=O)Cn2c3ccccc3c(=O)c3ccccc32)ccc1O	-12	59*	0	2
COc1cccc(N2CCN(c3c(-c4ccc(C)cc4)c(=O)c3=O)CC2)c1	0	66*	0	3
O=C(Nc1ccc2c(c1)OCO2)C(F)(F)F	-11	0	0	1
CC(=O)C1=C(O)C(=O)N(c2nc3ccccc3s2)C1c1ccccc1F (stereo not given)	15	-77	0	1
COc1ccc2ccccc2c1/C=C1/SC(=Nc2ccccc2)NC1=O	2	44*	0	0
CC1(C(=O)Nc2ccc(OCC(N)=O)cc2)CC1(Cl)Cl (stereo not given)	-6	0	0	1
COC(=O)c1ccc(N/C=C/C(=O)c2cccs2)cc1	-8	53*	0	-5
Cc1ccc(S(=O)(=O)Nc2ccccc2C(=O)Nc2nc3ccc(Br)cc3s2)cc1	-16	55*	0	1
CCSc1nc2sccn2c(=O)c1C(=O)Nc1cc(-c2ccccc2)nn1C	6	-1	0	1
CN1C(=O)[C@H]2CN(Cc3ccc(CN4CCCCC4)s3)CCN2C(=O)[C@@H]1CO	1	11	0	1
O=c1[nH]c2nc(-c3ccncc3)cnc2n1-c1ccc(N2CCOCC2)cc1	0	4	0	0
Cc1ccc(CCNC(=O)c2c(N)[nH]n3c(=O)c4ccccc4nc23)cc1	4	35*	0	-1
O=S(=O)(Nc1cccc2ncccc12)c1ccc2ccccc2c1	-12	-22	0	0
O=C(N/N=C/c1cccnc1)c1cc(Br)ccc1OCc1ccccc1	23	33*	0	-2
CCOc1ccc(NC(=O)CNc2ccc(C(C)=O)cc2)cc1	4	8	0	0
COC(=O)c1ccc(COC(=O)c2ccccc2NC(=O)c2ccccc2)cc1	7	-2	0	0
CC1CCc2c(sc(NC(=O)c3cccs3)c2C(=O)O)C1 (stereo not given)	1	61*	0	1
COc1ccc(S(=O)(=O)Nc2cccc(N(C)S(C)(=O)=O)c2)cc1C	9	12	0	-1
NNC(=O)c1[nH]c2ccccc2c1Cl	2	47*	0	-1
SMILES	MITF inh	TEAD-YAP inh	FBW7 act	GPR151 activ
COc1ccc(-c2cccc(C(=O)NCCOc3ccccc3)n2)cc1	3	17	8.0*	1
Cn1c(CCNC(=O)CCc2nnc(Cc3c[nH]c4ccccc34)o2)nc2ccccc21	9	2	0	0
O=C(Nc1ncc([N+](=O)[O-])s1)c1ccc(Br)cc1F	-5	85*	0	-12
Cc1cc(C)cc(Oc2nc3c(C)cccn3c(=O)c2/C=C(\C#N)C(=O)N2CCOCC2)c1	8	37*	0	4
COc1ccc(CCN2C(=O)CSC2c2ccc(C(C)C)cc2)cc1OC (stereo not given)	-3	40*	0	2
COc1cccc(/C=C/c2nc3ccccc3c(=O)[nH]2)c1O	15	65*	0	-11
COc1ccccc1NS(=O)(=O)c1ccc(NC(=O)COc2ccc(Cl)cc2)cc1	0	12	0	0
COCC1CCCCN1C(=O)c1cc(COc2ccc3ncccc3c2)on1 (stereo not given)	1	42*	0	2
Cc1cc(NC(=O)c2cccc(Cl)c2Cl)ccc1-c1cc2ccccc2oc1=O	10	5	2	-1
O=C(Nn1c(=S)[nH]c2ccccc2c1=O)c1ccc(Br)cc1	8	-4	0	-1
CN(C)c1ccc2c(c1)OC(N)=C(C#N)C2c1ccc(F)cc1 (stereo not given)	-8	3	0	1
